test system: T1, DCAMKL2; conditions: concentration: 1 μM, replicates: in singlicate; n = 1
T1 construct: gene DCLK2
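Note: KINOMEscan kinase panel screen.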

| SMILES | %Inh [%] |
| --- | --- |
| COc1cc2ncnc(Nc3cccc(Br)c3)c2cc1OC.Cl [GI230329] | 0 |
| CS(=O)(=O)CCNCc1nc(-c2ccc3ncnc(Nc4ccc(OCc5ccccc5)c(Cl)c4)c3c2)cs1.Cl [GW582764] | 0 |
| COc1ccc2cc(-c3nc(-c4ccccc4C(C)C)[nH]c3-c3ccncc3)ccc2c1 [SB-660566] | 0 |
| COc1ccc(Nc2nccc(N3CCC(NC(=O)C(C)c4ccc(Cl)cc4)CC3)n2)cc1 (stereo not shown) [GSK1379812] | 0 |
| Cc1ccccc1-c1cc(-c2c[nH]nc2-c2ccccn2)ccn1 [GW680061] | 6 |
| CC[C@@H]1CO[C@H](C(=O)Nc2ccccc2)CN1c1cc(-c2ccc3c(N)n[nH]c3c2)nc(NC)n1 [GSK2376236] | 0 |
| O=C1NC(=O)C(c2ccc(Cl)cc2)=C1Nc1cccc(Cl)c1 [SB-317651] | 0 |
| Cc1c(Cn2c3ccccc3n3c(=O)cc(N4CCOCC4)nc23)cccc1C(F)(F)F [GSK2306394] | 0 |
| Cc1ccc(NC(=O)Nc2ccccc2F)cc1-c1ccc(C(=O)Nc2ccncc2)cc1 [GSK1398477] | 40 |
| O=c1cc(N2CCOCC2)nc2n(Cc3cccc(Cl)c3Cl)c3ccccc3n12 [GSK2299009] | 7 |
| CC(=O)c1c(C)c2cnc(Nc3ccn(C)n3)nc2n(C2CCCC2)c1=O | 100 |
| COc1cccc(CNC(=O)NC2CCN(c3ccnc(Nc4ccc(F)cc4)n3)C2)c1 (stereo not shown) [GSK1379723] | 0 |
| CC(=O)c1c(C)c2cnc(Nc3ccc(N4CCNCC4)cn3)nc2n(C2CCCC2)c1=O | 0 |

From publication PMC5540273 (PLoS ONE, 2017)
